In PubChem BioAssay (NCI):
This is part of a sample that, as a whole, favours compounds with a hit. Of some 79,000 tested, about 15% had one in any assay. A number with no mark means an inactive call. Active and inactive are the calls of the source. No stated cut-off is given here; in the data, active means growth inhibition above about 70%; inactive means the rest.

Test: NCI Yeast Anticancer Drug Screen. Data for the CLN2oe strain (AID 163);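 further: 0% = growth of vehicle-only control cultures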
Conditions: S. cerevisiae CLN2oe strain, hits give high values
Method: Growth inhibition of yeast strains with defined genetic alterations is measured as a screen for potential anti-cancer activity. Selected strains with alterations in DNA damage repair or cell cycle control were exposed to compounds and growth inhibition was measured relative to vehicle treated controls. The strain used in this assay is CLN2oe

Row | Compound | growth inhibition (at 1.2 µM) [%] | growth inhibition (at 3.7 µM) [%] | growth inhibition (at 11.0 µM) [%] | growth inhibition (at 33.0 µM) | growth inhibition (at 100.0 µM)
1 | CCCCCCSc1ncnc2[nH]ncc12 | -7 | -8 | 3 | -4% | -4%
2 | CC(O)=NC(Cc1ccc2ccccc2c1)C(O)=NC(Cc1ccc(Cl)cc1)C(O)=NC(Cc1c[nH]c2ccccc12)C(O)=NC(CO)C(O)=NC(Cc1ccc(O)cc1)C(O)=NC(CCCN=C(N)N)C(O)=NC(CC(C)C)C(O)=NC(CCCN=C(N)N)C(=O)N1CCCC1C(O)=NC(C)C(=N)O (stereo not given) | -4 | 0 | 3 | 19% | 32%
3 | CNC(=O)OCc1c(COC(=O)NC)c2n(c1C)-c1ccc(OC)cc1CCC2 | -12 | -16 | -5 | 87% (active) | 100% (active)
4 | Cc1ccc2c(c1)C1(SC(C)C(=O)N1c1ccc(Cl)cc1)C(=O)N2 (stereo not given) | -1 | -11 | 4 | 91% (active) | 99% (active)
5 | Nc1n[n+]([O-])c2ccc(Cl)cc2[n+]1[O-] | 6 | 32 | 55 | 84% (active) | 95% (active)
6 | CC(C)CN(CC(C)C)C(=O)c1ccc(Cl)c(Cl)c1 | 2 | 9 | 14 | 41% | 99% (active)
7 | CCc1nc2ccc(NCCN(C)C)c3c(=O)c4ccccc4n1c23 | 18 | 13 | 17 | 33% | 46%
8 | O/N=C\c1c(O)ccc2ccccc12 | -6 | -6 | -5 | 3% | 28%
